# D2 PAM-1: D2 dopamine receptor (human) potentiation. P14416. HEK293 T-REx D2, calcium flux, EC20 dopamine potentiation. potentiation, % at 10 µM. actives 0.34% (n = 340,000). AID 485347;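 active means potentiation over 3 SD above the plate norm, cut at about 30% in these data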; further: 0% is about no effect
#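 Potentiation of an EC20 dopamine calcium response is measured in a force-coupled, tetracycline-inducible Hek293 Trex D2 line. Compound-only kinetic reads over 180 s flag agonists before dopamine addition.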
# D2 ag-1: agonists of human D2 dopamine receptor | P14416 | HEK293 T-REx D2 cells, calcium flux agonist mode | activation, % at 2 µM | actives 0.53% (n = 340,000);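 active means activation over 3 SD above normal in the single-dose calcium agonist read, cut at about 30% in these data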; further: 0% is about no effect
#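 Calcium-flux readout, 1 cycle/sec over 180 s following compound pin transfer, in inducible HEK293 Trex D2 cells (force-coupled); dopamine controls included. Positive calcium responses during this window marked compounds as potential agonists.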
# D2 PAM-2: positive allosteric modulators of human D2 dopamine receptor; P14416; DiscoveRx D2 beta-arrestin cells, luminescence, 90 min; 100% = 57 uM dopamine signal; potentiation, % (no concentration beside the values); actives 0.23% (n = 360,000); in the data active means potentiation above about 50%; inconclusive means mostly about 30% to 49%
#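 PathHunter D2 cells, attached overnight at 37 deg C, received compound in DMSO plus dopamine at EC20 (50 nM final) for 90 min at 37 deg C. Beta-arrestin recruitment was read as luminescence after 1 h with detection reagent at ambient temperature.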
# D2 antag: antagonizes the human D2 dopamine receptor | HEK293 TREx D2 cells, calcium flux, dopamine EC80 | inhibition, % at 10 µM | actives 2% (n = 340,000); in the data active means inhibition above about 30%; inactive means below that, where a call was filed; further: 0% is about no effect
#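 In this primary screen, negative modulation is detected by tracking calcium flux after an EC80 dopamine challenge in inducible HEK293 T-REx D2 cells preexposed to test compound for 180 s.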
# D2 ag-2: activates the human D2 dopamine receptor. P14416. DiscoveRx PathHunter D2 beta-arrestin, luminescence, 90 min; 100% = 57 uM dopamine signal. activation, % (concentration not given with the values). actives 0.084% (n = 360,000). AID 624465; in the data active means activation above about 40%; inconclusive means between about 15% and that limit
#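 DiscoveRx PathHunter D2 beta-arrestin cells (2,100/well) attached overnight, then compound-stimulated 90 min at 37 C in HBSS/10 mM HEPES/0.1% Tween-20 buffer; beta-galactosidase complementation read by luminescence after 1 h at ambient temperature. Dopamine 57 uM final (EC100) as control.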
# D3 arrestin ag: confirmation of human D3 dopamine receptor agonists, beta-arrestin | shares compounds with D2 ag-1 | DiscoveRx D3 beta-arrestin cells, luminescence, 90 min | Potency, µM (series often up to 76.9 µM), for inactives: at the top dose activation, actives largely listed as activators | actives 4% (n = 2,300) | AID 720506;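 further: potency means the concentration at half of the fitted maximal effect; 100% = dopamine control response; nearly all actives have a fitted effect of over 70% in size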
# Target sequence (P35462 whole entry, looked up): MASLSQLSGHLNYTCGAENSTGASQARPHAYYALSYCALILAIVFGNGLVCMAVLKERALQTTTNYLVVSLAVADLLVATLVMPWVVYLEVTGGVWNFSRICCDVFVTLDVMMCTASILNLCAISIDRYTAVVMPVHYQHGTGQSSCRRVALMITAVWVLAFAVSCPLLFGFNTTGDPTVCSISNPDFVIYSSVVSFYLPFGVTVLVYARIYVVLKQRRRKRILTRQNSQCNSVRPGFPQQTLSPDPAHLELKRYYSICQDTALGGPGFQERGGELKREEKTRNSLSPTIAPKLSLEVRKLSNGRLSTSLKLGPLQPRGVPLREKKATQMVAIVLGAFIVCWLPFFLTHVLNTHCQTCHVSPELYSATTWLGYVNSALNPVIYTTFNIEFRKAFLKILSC
# D2 ag-3: D2 receptor agonism, beta-arrestin counterscreen | shares compounds with D2 ag-1 | DiscoveRx PathHunter D2 beta-arrestin, luminescence, 90 min; response scale: percent relative to full dopamine signal | Potency, µM (series often up to 76.9 µM), for the others: at the highest dose activation, actives largely listed as activators | actives 5.9% (n = 2,300) | AID 720507; further: potency means the concentration at half of the fitted maximal effect; % of control where 0% means no effect; nearly all actives have a fitted effect of over 70% in size
# Numbers without * were called inactive; ? = inconclusive; / = not tested or not shown. Sampled rows, rich in hits. Any-hit rate of the full collection: about 2.4%. Unless noted, the call rests on the fitted dose curve; in most records, active means well fitted activation curve with a large enough effect; inconclusive means small, poorly fitted or top-dose-only effect; inactive means flat fitted curve, though single readings scatter.
SMILES,D2 PAM-1,D2 ag-1,D2 PAM-2,D2 antag,D2 ag-2,D3 arrestin ag,D2 ag-3
Cc1nc2ccc(S(=O)(=O)CCC(=O)Nc3ccc(F)cc3C)cc2s1,4.1,0.4,/,/,/,/,/
COC(=O)C1=C(C)NC2=C(C1c1ccc(O)cc1)S(=O)(=O)c1ccccc12 (stereo unspecified),-15.9,0.2,-12.8,-3.8,-5.4,/,/
CCc1cccc(C)c1NC(=O)CSc1nc(C)c(C)o1,11.4,-0.1,-32.5,-7.7,-1.4,/,/
CCn1nc(-c2ccccc2)c(-c2ccccc2)c(C(=O)Nc2ccc(S(N)(=O)=O)cc2)c1=O,-1.4,-1.0,/,/,/,/,/
Cc1ccc(CN(C(=O)c2ccccc2)c2ccccn2)o1,5.2,-2.1,/,/,/,/,/
COCCn1c(=O)[nH]c2cc(C(=O)NCCN3CCN(c4cccc(Cl)c4)CC3)ccc2c1=O,-4.2,59.3*,-22.9,87.3*,14.8,10.2%,?
Cn1cnc2nc[nH]c2c1=O,/,/,-5.9,/,1.2,/,/
CCCN(CC(=O)Nc1ccccc1C)C(=O)c1ccc2c(c1)OCO2,8.5,-1.6,-10.5,-9.2,-1.9,-4.3%,-2.0%
Cc1cccn2c(Nc3ccccc3)c(-c3cccs3)nc12,21.4,-0.8,/,/,/,/,/
O=C(CCN1CCN(c2ccccc2)CC1)N/N=C/c1ccc(O)c(O)c1O,-23.8,83.0*,6.8,78.1*,11.4,?,31.6µM*
O=C(c1ccc([N+](=O)[O-])cc1)N1CCN(C(=O)c2cccs2)CC1,-4.9,/,-8.3,/,0.4,/,/
CSc1ccccc1NC(=O)C1C2CCC(C2)C1C(=O)O (stereo unspecified),-2.6,27.1,-5.1,-3.3,-3.6,-10.9%,-3.8%
Cc1[nH]c2ccc(C(=O)NCCCN3CCN(C)CC3)cc2c1C,-4.8,-0.5,-18.9,1.2,-2.1,/,/
O=C(O)c1ccc(/C=C2\SC(=S)N(Nc3ccccc3)C2=O)cc1,7.3,3.0,-2.7,6.2,-13.7,?,1.5%
O=C(CCN1CCN(c2ccccc2)CC1)N/N=C/c1ccccc1OC(F)F,-21.9,74.7*,9.4,87.7*,?,-5.4%,?
COc1ccc(OC)c(NC(=O)CCN2CCN(C/C=C/c3ccccc3)CC2)c1,-27.9,48.8*,-22.1,18.1,-3.9,-4.7%,8.7%
COc1ccc(CC(=O)Nc2ccc(S(=O)(=O)NC(C)C)cc2)cc1,/,/,-4.2,/,2.5,22.4%,10.6%
CC1(C)Cc2cccc(OCC(O)CN3CCN(c4ccccn4)CC3)c2O1 (stereo unspecified),-25.3,72.3*,-4.0,60.3*,?,?,?
CCOCCCNC(=S)N1CCN(c2nc(-c3ccccc3)cs2)CC1,/,/,-3.3,/,-4.7,/,/
COc1ccc(OC)c(NC(=O)CCN2CCN(c3ccccc3)CC2)c1,-28.1,86.6*,5.8,80.4*,?,?,?
COc1ccc(/C=C/C(=O)Nc2nc(-c3cccs3)ns2)cc1,4.8,2.4,/,/,/,/,/
CCOC(=O)c1oc2c(c1C)C(=O)CCC2,-10.2,-0.4,-1.3,7.1,-0.1,-10.7%,-1.2%
Cc1cccc(NC(=O)COc2ccccc2C(=O)NC(C)c2ccccc2)c1 (stereo unspecified),-17.3,48.8*,-19.0,-5.2,7.0,?,9.2%
Cc1cc(C)c(NC(=O)CSc2nc(=O)[nH]c3c2CCCC3)c(C)c1,-5.5,0.8,/,/,/,/,/
CCOC(=O)CNC(=O)CSc1ncnc2c1cnn2-c1ccc(C)cc1,-4.7,-0.3,-2.8,4.8,1.0,/,/
SMILES,D2 PAM-1,D2 ag-1,D2 PAM-2,D2 antag,D2 ag-2,D3 arrestin ag,D2 ag-3
O=C(NCCN1CCN(c2ccccc2)CC1)c1ccc2c(c1)[nH]c(=S)n1c3ccccc3nc21,-16.5,47.9*,-25.2,33.6*,3.0,?,11.7%
CC(=O)Nc1ccc(OCC(O)CN2CCN(c3ccc(Cl)cc3)CC2)cc1 (stereo unspecified),-38.6,1.0,-43.2,40.2*,-1.4,5.0%,-1.6%
CCN(CC)CCCNC(=O)c1cc2c(=O)n(C)c3ccccc3c2n1C,-15.2,0.4,-7.2,-25.3,-2.3,/,/
CC(C)c1ccc(NC2CCCN(C(=O)c3cccnc3)C2)cc1 (stereo unspecified),-6.9,0.9,-1.5,16.1,-0.7,/,/
COc1ccc(N2CC(C(=O)Nc3nc4ccc(OC)cc4s3)CC2=O)cc1 (stereo unspecified),1.5,0.6,1.2,-11.8,-0.9,/,/
C/C(=N\O)c1ccco1,15.5,-1.1,-11.2,4.1,-3.6,-1.8%,2.1%
COc1ccc2oc(=O)c(C(=O)N3c4ccccc4CC3C)cc2c1 (stereo unspecified),/,/,5.9,/,10.8,-3.2%,10.0%
Nc1c(Cl)cc(N=Nc2ccccc2)cc1Cl,/,/,-11.9,/,2.3,/,/
COc1ccc(OC)c(NC(=O)c2cccc(N3C(=O)C4C5CCC(C5)C4C3=O)c2)c1 (stereo unspecified),/,/,5.2,/,11.5,19.2%,?
CN=c1scc(C)n1/N=C/c1cc(Br)c(O)c(OC)c1,-4.3,1.4,5.2,-30.6,0.8,/,/
CCOc1ccc(/C=N/NC(=O)c2ccc(O)cc2)cc1CN1CC2CC(C1)c1cccc(=O)n1C2 (stereo unspecified),-3.7,/,-2.2,/,4.0,-7.8%,-2.0%
CCCC(=O)N1c2nc(-c3ccco3)nn2C2(CCCCC2)[C@@H]2CCCC[C@@H]21,19.6,1.0,/,/,/,/,/
COCCN(CC(=O)Nc1cccc(C)c1C)C(=O)c1ccc2c(c1)OCO2,-0.8,-1.3,-6.8,-7.9,-4.2,/,/
CCOC(=O)c1ccc(NC(=O)CN2CCN(c3ccccc3)CC2)cc1,-17.3,64.7*,19.1,61.7*,?,?,?
O=[N+]([O-])c1ccc(C(O)CN2CCN(c3ccccc3)CC2)cc1 (stereo unspecified),-19.9,59.7*,-3.9,46.4*,?,?,?
OC(COc1ccc2c(c1)OCO2)CN1CCN(c2ccc(F)cc2)CC1 (stereo unspecified),-33.8,29.6,-5.6,75.8*,0.9,5.1%,-0.8%
O=C1C=C(c2ccccc2)C[C@@H](c2ccc(Cl)cc2)C1,4.5,0.9,-4.7,11.2,5.1,-7.6%,-1.8%
Cc1ccc(C)c(S(=O)(=O)N2CCN(C(C(=O)Nc3ccc(F)cc3)c3ccccc3)CC2)c1 (stereo unspecified),-4.2,0.3,-12.5,-8.0,-1.1,/,/

# High-throughput results from PubChem BioAssay.
